According to PubChem BioAssay (NCI):
The panel holds about 83,000 compounds, 20% with a hit somewhere; the sample as a whole holds those more often.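 In brief: 96-well plates, 48 h treatment, single concentration, percent growth endpoint.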 Active and inactive are the calls of the source. The calls were made as follows: active = growth percent below 10; inactive = the rest.

system: HL-60(TB) leukemia; test: NCI-60 one-dose screen, 48 h (100 = growth as untreated, 0 = no growth, -100 = all killed); conditions: 10 µM unless noted

| SMILES | growth |
| --- | --- |
| COc1ccc(-c2cc(/C=C/C(=O)c3ccc(N)cc3)[nH]n2)cc1 | -23% (active) |
| COC1=C(OC)C(=O)C(OC)=C(OC)C1=O | 102% (inactive) |
| CSC1=Nc2c(c(C)c(-c3ccccc3)n2CCCN2CCCCC2)C2=NC(=O)C[C@H](C)N12 | -33.2% (active) |
| Cn1c(N)c(N=Cc2ccccc2)c(=O)n(C)c1=O | 86.1% (inactive) |
| COc1ccc(-n2nc(C)c3c(Nc4ccc(NC(=O)Nc5cc(C(F)(F)F)ccc5F)cc4)ncnc32)cc1 | 45.8% (inactive) |
| NS(=O)(=O)c1ccc(-n2ncc3c(SCc4ccccc4)ncnc32)cc1 | 88.1% (inactive) |
| COc1nc2c(c(=O)n1C)CN(c1ccccc1)C(=O)CN2C | 93% [100 µM] (inactive) |
| CCN1CCN(c2cc(C)nc(N(CCCNc3ccnc4cc(Cl)ccc34)Cc3ccc4c(c3)OCO4)n2)CC1 | -67.3% (active) |
| COc1ccc(-c2nc(SCC(C)C)nc(Nc3ccc(C)cc3)c2C#N)cc1 | 92.3% (inactive) |
| c1csc(-c2cn3nc(-c4c[nH]c5ccccc45)sc3n2)c1 | 7.07% (active) |
| O=C(O)c1ccc(-n2cc(/C=N/Nc3ccc(Cl)cc3)c(-c3ccc(F)c(F)c3)n2)cc1 | 27.1% (inactive) |
| COc1ccc2c(c1)/C(=C/c1sc(=S)n(Cc3ccco3)c1O)C=N2 | 3.03% (active) |
| COc1ccc(/C=C2\CCC/C(=C\c3ccc(OC)c(OC)c3)C2=O)cc1OC | 3.46% (active) |
| CCc1c(C)[nH]c(=O)c(C(N)=O)c1C#N | 102% (inactive) |
| CC/C(=C(\c1ccc(O)cc1)c1ccc(OCCN(C)CCN(C)C(=O)CCCCC(=O)c2c(C)[nH]c(/C=C3\N=C(c4ccc[nH]4)C=C3OC)c2C)cc1)c1ccccc1 | 103% (inactive) |
